Most compounds without a hit are left out; they make up all but 5.7% or so of the library.
FAS-TE inh: blocks the thioesterase domain of human fatty acid synthase. recombinant FAS-TE, OMFH fluorogenic substrate, fluorescence endpoint. actives 0.67% (n = 360,000). inhibition, % at 15 µM. AID 602261;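 active = compounds whose normalised, plate-corrected inhibition of enzyme fluorescence in the single-dose primary screen is 50% or more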;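 note: 0% = DMSO with enzyme and 100% = substrate without enzyme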
Myeloid diff MLP: promotes myeloid progenitor differentiation. ER-HoxA9 myeloid progenitors, lysozyme-GFP differentiation, flow cytometry. calls only at 10 µM. actives 1% (n = 360,000). AID 624256;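 active = normalized GFP-positive differentiation at or above the plate's own cutoff, the solvent-only control mean plus 3 SD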;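 note: cells exposed to compound for four days before flow analysis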
rCAG binder: molecules binding r(CAG) RNA repeats | r(CAG) RNA repeat, TO-PRO-1 dye displacement fluorescence | AID 651821 | inhibition, % at 3 µM | actives 1.3% (n = 370,000);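 active = inhibition above the plate cutoff, the mean of all test compounds on that plate plus 3 SD, cut at about 35% in these data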;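 note: 0% = DMSO alone and 100% = 100 µM mitoxantrone as full dye displacement; higher means more dye released from RNA so lower well fluorescence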
GRIN3A LBD mod: NR3A (human) ligand-binding domain modulation. NR3A LBD differential scanning fluorimetry, Tm shift; 0% = protein alone, 100% = glycine-bound protein. actives 2.5% (n = 340,000). Tm shift relative to glycine control, % at 25 µM;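 active = melting temperature shift of at least 10% of the positive control shift, at one fixed dose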
MPTP block: inhibitors of mitochondrial permeability transition pore; isolated mouse mitochondria, Ca2+ swelling absorbance, 30 min; inhibition, % at 10 µM; actives 1.4% (n = 360,000);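 active = inhibition of 50% or more, scaled per plate between neutral and stimulator controls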;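 note: 0% = DMSO wells given calcium and 100% = 1 mM EGTA wells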
rCAG binder conf: r(CAG) RNA repeat binding, confirmation; actives 70% (n = 4,300); TO-PRO-1 dye displacement fluorescence; AID 652065; shares compounds with rCAG binder; inhibition, % at 3 µM;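 active = inhibition above a per-plate cutoff, the mean inhibition of sample wells plus 3 SD, cut at about 35% in these data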;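 note: loss of TO-PRO-1 fluorescence as compound displaces dye from 1x1 AA loop RNA; 0% = DMSO only wells and 100% = 100 µM mitoxantrone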
dCAG dye counter: DNA CAG dye complex inhibition counter-screen; d(CAG) DNA oligo TO-PRO-1 dye displacement, fluorescence; AID 652068; actives 94% (n = 4,300); inhibition, % at 3 µM; shares compounds with rCAG binder;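 active = inhibition above its plate's cutoff, the mean test-well inhibition plus 3 SD, cut at about 4.8% in these data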;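 note: 0% = DNA dye mix with DMSO and 100% = 100 µM mitoxantrone; hits displace the dye from DNA and so lower well fluorescence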
DNA CAG DR: DNA CAG dye complex inhibition, dose response counter-screen; AID 686960; actives 20% (n = 250); IC50, µM; shares compounds with rCAG binder; DNA CAG/GTC duplex TO-PRO-1 dye displacement fluorescence; in the data active = IC50 below about 10 µM
An asterisk follows results filed as active; i = inactive; / = not tested or not shown.

SMILES | FAS-TE inh | Myeloid diff MLP | rCAG binder | GRIN3A LBD mod | MPTP block | rCAG binder conf | dCAG dye counter | others
Cc1[nH]c2ccccc2c1CC(=O)Nc1ccc(Nc2cccnc2)c(-c2ccc(OC(F)(F)F)cc2)c1 | / | / | 11 | / | / | / | /
CSc1nc(SCCO)c2sc3nc(-c4ccco4)c4c(c3c2n1)CC(C)(C)OC4 | 5 | i | 39* | -5 | 2 | 39* | 20*
COC(=O)[C@]12C[C@H](CC(=O)N3CCC(c4ccccc4)CC3)C(=O)N(CCc3ccc(OC)c(OC)c3)C1=C[C@H](C(C)C)O[C@@H]2C1CC1 | / | / | 6 | / | / | / | /
Cc1ccccc1CN(c1ccc(C(=O)N/N=C/c2ccc(OCC(N)=O)cc2)cc1)S(C)(=O)=O | -4 | i | 0 | -1 | -4 | / | /
N=C1SC(c2ccccc2)C(=O)N1c1ncc(Cc2ccccc2Cl)s1 (configuration not stated) | 2 | i | 58* | -3 | 16 | 72* | 32* | DNA CAG DR=i
Cc1cc(Nc2cc(Cl)cc(Cl)c2)cc(=O)n1-c1cc(Cl)cc(Cl)c1 | / | / | 6 | / | / | / | /
Cc1cc(/C=C2\SC(=S)NC2=O)c(C)n1-c1cccc(O)c1 | 21 | i | 52* | 2 | 5 | 35* | 14*
CCc1oc2ccccc2c1C(=O)c1cc(Br)c(O)c(Br)c1 | 17 | i | 57* | -13 | 44 | 63* | 17*
O=C(c1ccc(Cl)c(S(=O)(=O)N2CCOCC2)c1)N1CCN(c2ccccc2)CC1 | -3 | i | -8 | 5 | 1 | / | /
O=C(N/N=C/c1ccccc1C(=O)O)c1cc(-c2ccc3c4c(cccc24)CC3)n[nH]1 | 7 | i | 58* | -12 | -3 | 62* | 24*
CCc1ccc(/C=C/C(=O)c2cc(Br)ccc(=O)c2O)cc1 | -2 | i | 46* | -3 | 4 | 54* | 25*
Cc1ccc(NS(=O)(=O)c2cc(Br)cnc2N)c(Cl)c1 | -1 | i | 20 | -7 | 6 | / | /
CCOC(=O)CC1C(=O)NCCN1S(=O)(=O)c1ccc(F)cc1 (configuration not stated) | -2 | i | -1 | 0 | 0 | / | /
Nc1ncnc2c1ncn2-c1ccccc1Cl | -9 | i | 4 | 0 | -1 | / | /
COc1ccc(OC)c(/C=N/N=C2\SCC(=O)N2Cc2ccco2)c1 | 20 | i | -2 | 2 | 2 | / | /
Cc1cc(C)cc(NC(=O)Nc2ccc3c(c2)N(C)C(=O)CS3)c1 | 14 | i | 14 | 4 | 49 | / | /
Cc1cc(C)c2nc(NNC(=O)c3ccc(S(=O)(=O)N4CCc5ccccc5C4)cc3)sc2c1 | 21 | i | 61* | 5 | 3 | 50* | 26*
CC1=Nc2cc(C(=O)O)ccc2Sc2ccc(Br)cc21 | 2 | i | 51* | 0 | 0 | 55* | 22*
O=C(Nc1ccc(C(=O)O)cc1)Nc1cccc2ccccc12 | -2 | i | 0 | -16 | -2 | / | /
O=C(O)c1cccc(S(=O)(=O)N(Cc2ccccc2)c2ccc(Cl)cc2)c1 | 0 | i | 38* | -6 | -1 | 41* | 12*

Screening results (PubChem BioAssay)
